Where “and” joins values, the source holds several entries; their conditions need not be identical. Equal values may be shown once. About 1,200 (0.39%) of roughly 310,000 compounds were called active. The rule behind the calls is not given here. A selection follows. Potency and affinity values are given separately.
Each compound was assayed against Large T antigen (Simian virus 40) (UniProt P03070) (assay: TAg ATPase/helicase activity blockers – biochemical (AID 1903)). Details: SV40 large T antigen ATPase/helicase inhibition assay; at 20 µM; hits give high values.
Sequence of Large T antigen (Simian virus 40) (P03070 whole entry, looked up): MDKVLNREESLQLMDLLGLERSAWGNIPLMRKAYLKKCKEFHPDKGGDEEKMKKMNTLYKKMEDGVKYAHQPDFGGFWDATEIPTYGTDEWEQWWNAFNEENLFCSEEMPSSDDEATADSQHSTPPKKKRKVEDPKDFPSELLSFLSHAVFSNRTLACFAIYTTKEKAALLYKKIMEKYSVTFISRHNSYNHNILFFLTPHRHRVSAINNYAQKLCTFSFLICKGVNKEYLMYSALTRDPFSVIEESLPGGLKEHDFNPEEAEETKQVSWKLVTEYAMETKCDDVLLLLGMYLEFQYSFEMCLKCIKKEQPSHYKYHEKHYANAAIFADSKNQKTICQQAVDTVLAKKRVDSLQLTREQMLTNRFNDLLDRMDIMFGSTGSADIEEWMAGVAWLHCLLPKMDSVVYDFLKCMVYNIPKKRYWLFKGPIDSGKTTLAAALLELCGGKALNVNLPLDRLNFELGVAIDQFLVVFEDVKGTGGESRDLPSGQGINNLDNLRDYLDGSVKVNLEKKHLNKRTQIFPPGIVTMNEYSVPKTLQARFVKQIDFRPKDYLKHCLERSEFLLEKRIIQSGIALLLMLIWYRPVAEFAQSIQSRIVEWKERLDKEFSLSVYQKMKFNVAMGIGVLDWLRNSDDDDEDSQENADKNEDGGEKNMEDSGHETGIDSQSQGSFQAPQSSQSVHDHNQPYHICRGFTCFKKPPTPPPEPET

inhibition, inactive:
CC(C)C(=O)NNC(=O)c1csc(CS(=O)(=O)c2ccc(Cl)cc2)n1 9.42%
Cc1cnc(C(=O)NC2CCSc3ccccc32)cn1 (stereo not given) 9.84%
CC(C)[C@@H]1CC[C@@H](C)c2c(-c3ccccc3)n[nH]c21 -1.85%
COc1c(O)ccc2c1CN1CCc3cc4c(cc3C1C2)OCO4 (stereo not given) 58.7%
COc1cc2c(cc1OC)C(Cc1ccc(O)cc1)N(C)CC2 (stereo not given) 2.71%
COc1ccc2c(c1O)-c1ccccc1CCN(C)C2 20.8%
CN1CCC(=C2c3ccccc3C(O)c3ccccc32)CC1 (stereo not given) 5.26%
CN1CCc2cccc3c2[C@@H]1Cc1ccc(O)c(O)c1-3 39.9%
CN1CCc2cc3c(c4c2[C@H]1[C@H](O)c1ccccc1-4)OCO3 14.8%
CCC(C)NCCC(=O)Nc1ccc(Cl)c(S(=O)(=O)Nc2ccc(Cl)cc2)c1 (stereo not given) 7.37%
O=C(Nc1cccc(-c2nn[nH]n2)c1)c1ccc(Cl)s1 8.59%
Cc1cc(C(=O)Nc2cccc(C(=O)O)c2)c(C)o1 4.39%
CC(C)(C)c1cc(N)n(-c2ccc(C(=O)O)cc2)n1 11.4%
C/C(CC(=O)Nc1ccccn1)=N\NC(=O)c1ccc2ccccc2c1 -45.2%
COc1ccc(NC(=O)C/C(C)=N/NC(=O)c2cnccn2)cc1 -3.03%
CCC(=O)N/N=C(\C)CC(=O)Nc1ccc2ccccc2c1 11.7%
C/C(CC(=O)Nc1ccc(N(C)C)cc1)=N\NC(=O)c1ccccn1 28.2%
C/C(CC(=O)Nc1ccc(N(C)C)cc1)=N\NC(=O)c1ccc(F)cc1 29.8%
C/C(CC(=O)Nc1ccc(N(C)C)cc1)=N\NC(=O)c1ccc(C(C)(C)C)cc1 9.71%
Cc1ccc(N(Cc2ccc(C(=O)Nc3c(C)n(C)n(-c4ccccc4)c3=O)cc2)S(C)(=O)=O)cc1C 9.36%
O=C1[C@@H]2Cc3c([nH]c4ccccc34)C(c3ccccc3)N2C(=O)CN1CCO (stereo not given in full) 9.64%
CCC(C)NC(=O)CCc1nnc2ccc(N3CCC(C)CC3)nn12 (stereo not given) 6.91%
Oc1ccc(Cl)cc1N=Nc1ccccc1 8.08%
Nc1cc(S(=O)(=O)O)cc([N+](=O)[O-])c1O 23%
Cc1ccc(N=Nc2ccc(N)cc2C)c(S(N)(=O)=O)c1 10.1%
O=S(=O)(O)c1cccc(N=Nc2c(O)ccc3ccccc23)c1 7.77%
C#CCOCCOCCOCCNc1nc(N2CCN(C(=O)C([C@@H](C)CC)n3cc(C(N)Cc4ccc(O)cc4)nn3)CC2)nc(N2CCN(C(=O)[C@H](CCC(=O)O)n3cc(C(N)Cc4ccc(O)cc4)nn3)CC2)n1 (stereo not given in full) 18.6%
CN(CC(=O)Nc1ccc(Cl)cc1)CC(=O)Nc1ccc(F)c(F)c1F -109%
O=C(NCc1ccccn1)C1CCCN(S(=O)(=O)c2cccc3nsnc23)C1 (stereo not given) 9.56%
O=C(c1ccc(Oc2ccc(C(F)(F)F)cc2[N+](=O)[O-])cc1)N1CCOCC1 1.7%
O=C(Nc1cccc(Br)c1)c1ccc(CN2CCc3ccccc3C2)cc1 6.55%
Nc1nc(Nc2ccccc2)nc(N2CCOCC2)c1[N+](=O)[O-] 0.42%
Nc1sc(-c2ccccc2)cc1C(=O)O 4.81%
CCOC(=O)c1cc(CC)sc1N 14.6%
COC(=O)c1cc(-c2ccccc2)sc1N 11.1%
CCOC(=O)c1cc(-c2ccccc2)sc1N 6.85%
CC(OC(=O)c1oc2ccccc2c1CSC1CCCCC1)C(=O)NC(N)=O (stereo not given) 6.96%
Cc1[nH]c2ccc(C(=O)NCCCN3CCN(C)CC3)cc2c1C 15.6%
O=C(/C=C/c1ccccc1)N1CCN(c2ccc([N+](=O)[O-])c(N3CCOCC3)c2)CC1 9.06%
Cc1ccc(CNc2ccc(N3CCOCC3)cc2)s1 14.2%
CC(=O)N1CCN(c2ccc(NCc3ccc(C)cc3)cc2)CC1 14.1%
CC(=O)N1CCN(c2ccc(NCc3ccccc3)cc2)CC1 8.55%
CCc1ccc(CNc2ccc(N3CCN(C(C)=O)CC3)cc2)cc1 9.55%
COc1ccc(CNC(=O)CCCn2nc(C)c3c(C)n(-c4ccccc4)nc3c2=O)cc1 12.9%
CCOc1ccccc1-c1noc(CCC(=O)Nc2cccnc2)n1 10.5%
C=C(C)COc1ccc(-c2n[nH]c(C)c2-c2ccc(OC)c(OC)c2)c(O)c1 13.9%
COc1ccc(-c2c(-c3ccc(OCC(=O)NN)cc3O)n[nH]c2C)cc1OC 5.82%
N#C[C@H]1C2OC2c2ccccc2N1C(=O)c1ccccc1 (stereo not given in full) 3.71%
O=c1cc(CO)oc(CN2CCN(c3ccccc3)CC2)c1O 3.29%
COc1ccc(Cl)cc1NC(=S)Nc1cccnc1 5.19%
CC(=O)O[C@]1(C(C)=O)CC[C@H]2[C@@H]3C=C(C)C4=CC(=O)CC[C@]4(C)[C@H]3CC[C@@]21C 24.3% and 8.14%
CC(=O)O[C@]1(C(C)=O)CCC2C3C=C(C)C4=CC(=O)CC[C@]4(C)C3CC[C@@]21C (stereo not given in full) 6.68%
CC(=O)O[C@]1(C(C)=O)CC[C@H]2[C@@H]3C[C@H](C)C4=CC(=O)CC[C@]4(C)[C@H]3CC[C@@]21C 21.1% and 1.31%
Cc1ccccc1NC(=O)CN1C(=O)COc2ccc(S(=O)(=O)N3CCCC3)cc21 2.93%
O=C(Nc1ccncc1)Nc1ccc(Cl)cc1 10.4%
Cc1cc(C(=O)NCc2ccco2)c2cc(F)ccc2n1 5.22%
CCCCn1c(N)c(N(CCC(C)C)C(=O)c2cc(-c3ccco3)nc3ccccc23)c(=O)[nH]c1=O 28.5%
CCOc1ccc(C(=O)NC2CC(=O)N(c3ccc4c(c3)OCCO4)C2)cc1 (stereo not given) 30.1%
COc1ccc(/C=C/C(=O)c2ccc([N+](=O)[O-])o2)cc1 2.57%
O=C(/C=C/c1ccc(Cl)cc1)c1ccc([N+](=O)[O-])o1 34.3%
COc1ccc(/C=C/C(=O)c2ccc([N+](=O)[O-])o2)cc1OC 17.4%
Cc1cccc(NC(=O)c2ccc([N+](=O)[O-])o2)c1C -1.78%
Cc1ccc(/C=C/C(=O)c2ccc([N+](=O)[O-])o2)cc1 24.6%
Cc1cccc(/C=C/C(=O)c2ccc([N+](=O)[O-])o2)c1 27.2%
CC(=O)CC1(C)OC(N)=C(C#N)C1(C#N)C#N (stereo not given) 5.62%
N#Cc1ccc(C(=O)Nc2cc(-c3ccccc3)nn2-c2ccccc2)cc1 2.51%
Cc1cc(-c2sccc2C)nc(-n2cccc2)n1 1.14%
O=C1Nc2ccccc2Nc2ccccc21 0.33%
Cc1ccc(N=C2CCCCCN2C)c(C#N)c1 15.4%
CCN(CC)CCC(=O)N1c2ccccc2CCc2ccc(NC(=O)OC)cc21 6.36%
COC(=O)/C(=C\Nc1ccc(Cl)cc1Cl)NC(=O)c1ccc(Cl)cc1Cl 6.46%
COc1ccc(/C=C2/SC(=S)N(n3c(C)ccc3C)C2=O)cc1 12.7%
O=C(CSc1cccc2cccnc12)N/N=C/c1ccncc1 13.8%
COc1ccc(/C=N/NC(=O)COc2cccc3cccnc23)cc1OC 16.2%
NNC(=O)c1ccc(CSc2cccc3cccnc23)cc1 8.28%
O=C(CSc1cccc2cccnc12)N/N=C/c1cccc(O)c1 3.2%
O=C(N/N=C/c1ccccc1Br)c1ccc(CSc2cccc3cccnc23)cc1 8.68%
O=C(COc1cccc2cccnc12)N/N=C/c1ccccc1O 0.79%
O=C(CSc1cccc2cccnc12)N/N=C/c1ccc(F)cc1 5.35%
COc1cccc(/C=N/NC(=O)CSc2cccc3cccnc23)c1 14.4%
COc1ccc(NC(=O)CN(C)C(=O)Cc2ccc3c(c2)OCCO3)cc1 4.23%
CSCC(=O)N1CCc2ccc(NC(=O)c3ccccc3Cl)cc2C1 3.34%
COc1ccccc1NC(=O)CCS(=O)(=O)c1cc2c(cc1Cl)NC(=O)CO2 -2.36%
Cn1nc(C(=O)NC2=NCCS2)ccc1=O 16.5%
CC1(C)CC(NC(=O)COc2ccc3ccccc3c2)CC(C)(C)N1 12.2%
COc1ccc(NC(=O)CSc2nc3sc(C)cc3c(=O)n2C)cc1 8.62%
CC(CC(=O)NC(C)c1ccc2c(c1)OCCO2)c1ccccc1 (stereo not given) 7.67%
O=S(=O)(c1ccccc1OC(F)(F)F)N1CCN(c2ccnc3cc(Cl)ccc23)CC1 4.46%
Cc1nc(=O)c(-c2ccccc2)c(C)n1Cc1ccccc1 1.9%
O=C(COc1ccccc1[N+](=O)[O-])N/N=C/c1ccncc1 25.8%
O=C(COc1ccccc1[N+](=O)[O-])N/N=C/c1ccc(O)c([N+](=O)[O-])c1 7.71%
Cc1cc2c(Nc3cccc(O)c3)ncnc2s1 26.2%
CCc1cc2c(NCc3ccccc3)nc(C)nc2s1 17.6%
CCc1cc2c(Nc3ccccc3O)nc(C)nc2s1 9.83%
Cc1cc2c(Nc3ccccc3)ncnc2s1 -2.89%
